Compound activity deposited in PubChem BioAssay by several laboratories.
KLK7 zymogen act – proKLK7 (human) activation, primary screen; 0.9% of 370,000 active; purified proKLK7, EDANS-DABCYL substrate fluorescence; 100% is mature enzyme control, 0% vehicle; AID 652039; activation, % at 7 µM;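 active means activation above the mean of all tested compounds plus 3 SD, computed per campaign excluding outliers beyond control limits, cut at about 13% in these data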
ADAM10 inh – inhibitors of human ADAM10; O14672; recombinant ADAM10, EDANS/DABCYL FRET peptide cleavage, 3 h; inhibition, % at 7 µM; 0.62% of 370,000 active;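 active means inhibition above a per-campaign cutoff equal to the mean of compounds falling between control-based bounds plus 3 SD, cut at about 20% in these data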;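 further: 0% = DMSO wells while the 100% control is not disclosed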
sPLA2-III inh – Blocks human group III sPLA2 activity; Q9NZ20; QFRET BODIPY PC-A2 liposome hydrolysis, fluorescence; inhibition, % at 12.2 µM; 0.56% of 370,000 active; AID 743126;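 active means inhibition above mean plus 3 SD of compounds lying within the high and low control bounds, cut at about 19% in these data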;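 further: 0% = median of test compound wells and 100% = no enzyme DMSO wells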
ADAM17 inh – inhibits human ADAM17. P78536. recombinant ADAM17, EDANS/DABCYL FRET peptide cleavage. inhibition, % at 6.95 µM. 0.83% of 370,000 active. AID 720648;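 active means inhibition above the mean of compounds lying between control limits plus 3 SD, set per campaign, cut at about 8.5% in these data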;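 further: 0% = DMSO-only wells as the low control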
CendR NRP1 mod – NRP-1/CendR interaction modulation. AID 602438. 0.85% of 360,000 active. FAM-RPARPAR peptide binding to NRP-1, fluorescence polarization. O14786. inhibition, % at 25 µM;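 active means inhibition or corrected inhibition above about 18%, plus a signal ratio from 0.5 to 1.5, limit read from the data, passing the limit was not always enough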
Target sequence (O14786 whole entry, looked up): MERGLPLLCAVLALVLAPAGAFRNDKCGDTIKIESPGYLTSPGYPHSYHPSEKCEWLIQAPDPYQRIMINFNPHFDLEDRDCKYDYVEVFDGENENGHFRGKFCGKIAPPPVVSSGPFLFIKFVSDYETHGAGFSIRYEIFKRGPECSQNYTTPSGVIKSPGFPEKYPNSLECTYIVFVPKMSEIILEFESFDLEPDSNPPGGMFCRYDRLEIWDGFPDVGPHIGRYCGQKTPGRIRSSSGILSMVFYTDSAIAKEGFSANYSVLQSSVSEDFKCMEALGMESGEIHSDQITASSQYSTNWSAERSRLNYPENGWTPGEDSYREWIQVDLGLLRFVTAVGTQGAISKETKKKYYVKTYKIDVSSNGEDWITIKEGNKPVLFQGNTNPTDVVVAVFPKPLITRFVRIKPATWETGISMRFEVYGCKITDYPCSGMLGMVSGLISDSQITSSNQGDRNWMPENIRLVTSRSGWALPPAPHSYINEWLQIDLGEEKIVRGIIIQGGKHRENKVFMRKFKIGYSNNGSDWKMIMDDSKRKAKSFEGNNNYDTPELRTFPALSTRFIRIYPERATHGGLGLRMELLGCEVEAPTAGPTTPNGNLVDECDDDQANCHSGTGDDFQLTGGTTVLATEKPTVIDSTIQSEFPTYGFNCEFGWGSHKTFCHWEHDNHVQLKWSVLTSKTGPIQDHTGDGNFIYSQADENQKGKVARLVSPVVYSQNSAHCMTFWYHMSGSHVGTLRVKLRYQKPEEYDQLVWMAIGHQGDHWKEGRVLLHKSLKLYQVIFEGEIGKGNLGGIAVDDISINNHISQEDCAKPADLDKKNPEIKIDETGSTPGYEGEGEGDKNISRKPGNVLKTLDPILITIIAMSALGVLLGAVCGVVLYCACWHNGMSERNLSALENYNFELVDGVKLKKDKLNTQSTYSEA
proKLK7 act conf – proKLK7 activation, confirmation; 68% of 3,200 active; purified proKLK7, EDANS-DABCYL substrate fluorescence; scaled: vehicle 0, mature enzyme 100; activation, % at 7 µM; AID 686949; shares compounds with KLK7 zymogen act;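 active means activation, as change over the incubation, above the mean of all tested compounds plus 3 SD, cut at about 13% in these data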
EDANS-DABCYL int – fluorescence interference counter-screen for KLK7 activators. shares compounds with KLK7 zymogen act. EDANS-DABCYL substrate fluorescence interference, no enzyme, 4 h; solvent 0%, active enzyme control 100%. activation, % at 7 µM. 80% of 3,200 active;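 active means activation above the all-compound mean plus 3 SD, ignoring values outside control-based bounds, cut at about 4.8% in these data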;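 further: value is the 4 h activation minus the activation read at time zero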
EDANS interf – EDANS fluorescence interference in dose response, no enzyme | shares compounds with KLK7 zymogen act | EDANS-DABCYL peptide fluorescence interference | EC50, µM | 20% of 250 active;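 active means compounds that raise the fluorescence signal in this interference counterscreen, with EC50 at or below 10 µM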;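 further: intact quenched peptide substrate alone read at 355 nm excitation and 520 nm emission; signal is fluorescence gain from T0 to T4 after four hours at room temperature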
* hit, by the source's call; i = inactive; · = no result shown. An excerpt weighted towards active compounds, which were near 3.4% of everything screened.

SMILES	KLK7 zymogen act	ADAM10 inh	sPLA2-III inh	ADAM17 inh	CendR NRP1 mod	proKLK7 act conf	EDANS-DABCYL int	others
O=C1[C@H]2[C@@H](c3ccccc3)N[C@]3(CCCN(Cc4ccc(C(F)(F)F)cc4)C3=O)[C@H]2C(=O)N1Cc1ccccc1	-0.9	7.5	-16.8	7.6	-8.7	·	·
CCOC(=O)c1[nH]c2ccc(OC)cc2c1NC(=O)CCN1CCSCC1	17.4*	i	16.6	-174.2	-1.2	11.4	10.1*
N#CC1=C(N)Oc2cc(O)c(Cl)cc2C1c1ccccc1F (stereo not given)	15.8*	-218.4	-13.6	-86.3	118.3	-3.4	1.0
COc1cccc2sc(N(CCCN(C)C)C(=O)c3ccc(S(=O)(=O)N4CCc5ccccc5C4)cc3)nc12	-2.2	5.4	-19.7	-2.1	8.2	·	·
CC(=O)Nc1ncnc2c1c(-c1ccc(Cl)cc1)nn2C(C)(C)C	13.4*	-363.4	-1.5	-104.6	0.0	1.3	0.3
COCCCNC(=O)CC1C[C@H](C(=O)N2CCCCC2)[C@@]2(C)c3[nH]c4ccccc4c3CCN2C1=O (stereo not given in full)	0.0	-10.9	13.5	-5.1	3.9	·	·
Cc1ccc(NC(=O)COC(=O)c2cccnc2Cl)cc1S(=O)(=O)N1CCOCC1	-0.2	-17.6	1.8	0.1	14.2	·	·
CC(=O)Oc1ccc2ccc(=O)oc2c1	357.0*	i	1.3	i	-7.0	602.4*	608.8*
C[C@@H]1COc2cccc(F)c2S(=O)(=O)N1C	0.1	-3.5	8.2	-4.6	·	·	·
O=C(NCCc1nc2ccccc2[nH]1)c1ccc(Br)o1	0.0	-10.6	-1.0	1.5	10.8	·	·
Cc1ccc2nc(-c3ccc(NC(=O)CSc4nnc(-c5ccccc5)n4Cc4ccco4)cc3)sc2c1	127.7*	-185.7	-16.3	-57.1	·	297.2*	333.1*
O=C(NCCc1nc2ccccc2n1CCOc1cc(F)ccc1F)C1CCCCC1	·	6.4	-3.8	3.2	·	·	·
COc1ccc(OC)c(C2C(C#N)=C(N)Oc3c2c(C)nn3-c2cccc(Cl)c2)c1 (stereo not given)	18.7*	-12.8	-7.3	-8.1	-13.8	35.4*	32.6*
Cc1ccc(C(=O)C=Cc2ccc3c(c2)OCO3)c(C)c1	-0.5	-1.8	-5.5	-0.4	-0.4	·	·
O=C(Nc1ccc2[nH]c(=O)[nH]c2c1)c1c(F)c(F)c(F)c(F)c1F	18.9*	-40.2	2.6	-15.7	-12.5	28.8*	22.2*	EDANS interf=i
Cc1cc(C)c(C#N)c(SCC(=O)C2CC2)n1	88.8*	-161.1	-7.2	-73.2	-1.4	120.7*	134.9*
CNc1cncc(-c2cccc(C(=O)NC3CC3)c2)n1	54.4*	i	2.2	i	17.7	47.2*	55.0*
CCN1CCN(c2cc3c(nn2)Oc2ccccc2N3C)CC1	61.1*	i	10.5	-390.2	-4.7	69.7*	67.2*
COC(=O)[C@]12C[C@H](CC(=O)NCC34CC5CC(CC(C5)C3)C4)C(=O)N(Cc3ccccc3)C1=C[C@H](COCc1ccccc1)O[C@@H]2C	0.0	9.9	-18.6	3.3	·	·	·
COC(=O)c1cc(COc2ccc3ccc(=O)oc3c2)c(C)o1	-1.1	-166.2	0.2	-48.6	4.3	·	·
COc1cccc(CNC(=O)c2ccc3c(c2)N(C)CCS3)c1OC	37.6*	i	7.7	i	-7.5	68.7*	47.2*	EDANS interf=>69.5
CC[C@]12c3[nH]c4cc(-c5ccco5)ccc4c3CCN1C(=O)[C@@H](CC(=O)NCCCn1ccnc1)C[C@@H]2C(=O)N1CCN(C(=O)C2CC2)CC1	68.6*	-170.5	-4.2	-47.5	-5.6	54.0*	53.2*
CCN1CCCC1Cn1cnc2c([nH]c3ccc(OC)cc32)c1=O (stereo not given)	23.8*	-444.8	-0.2	-154.1	-2.5	9.4	10.3*
COc1cccc(N2CCN(C(=O)c3cc4c(s3)-c3ccccc3OC4)CC2)c1	24.3*	-253.4	-8.8	-74.9	8.1	3.5	21.2*
COc1ccc(-c2cc(=O)c3ccccc3[nH]2)cc1	-0.1	-80.2	0.4	-19.2	3.9	·	·
SMILES	KLK7 zymogen act	ADAM10 inh	sPLA2-III inh	ADAM17 inh	CendR NRP1 mod	proKLK7 act conf	EDANS-DABCYL int	others
COc1ccc(-c2cc(-c3ccccc3)nc(=O)[nH]2)cc1	62.2*	i	0.7	i	-1.3	31.3*	46.3*
COCc1cccc(-c2cc(C(=O)OC)c3n(c2=O)CCC3)c1	-0.4	-18.5	-5.1	-6.6	·	·	·
CC[C@]12c3[nH]c4cc(-c5ccco5)ccc4c3CCN1C(=O)[C@@H](CC(=O)NCCCn1ccnc1)C[C@@H]2C(=O)N1CCN(C(=O)c2ccco2)CC1	97.1*	-228.4	-3.6	-65.2	-13.6	130.8*	130.0*
CCOC(=O)[C@]12CCCCC/C=C\1N(CCc1ccc(Cl)cc1)C(=O)[C@H]2CC(=O)NCCCN1CCCC1=O	0.1	0.1	-7.8	0.8	·	·	·
O=C(c1cccn2c(=O)c3cc(Cl)ccc3nc12)N1CCOCC1	52.2*	i	2.8	-408.2	-7.3	64.9*	73.3*
Cn1c(=O)c2c(nc(N/N=C/c3cccs3)n2Cc2ccccc2)n(C)c1=O	0.1	-3.5	5.2	2.5	-11.1	·	·
O=C1c2ccccc2-c2n[nH]c3cccc1c23	62.8*	-239.0	-17.0	-51.2	15.2	73.9*	75.4*
COC(=O)[C@]12C[C@H](CC(=O)N3CCOCC3)C(=O)N(CCC3=CCCCC3)C1=C[C@H](C(C)C)O[C@@H]2C1CC1	-0.1	5.3	-3.2	1.0	·	·	·
O=c1oc2c(CN3CCOCC3)c(O)c(Cl)cc2c2c1CCC2	121.5*	i	-2.3	i	-5.2	80.7*	78.2*
COC(=O)[C@]12C[C@H](CC(=O)N3CCCC3)C(=O)N(Cc3ccco3)C1=C[C@H](C(C)C)O[C@@H]2C1CC1	0.7	-0.7	-4.0	-2.1	·	·	·
CCC[C@H]1[C@@H](OC(=O)NC2CCC2)CC[C@@]23CCCN2C(=O)CCC[C@@H]13	·	-4.1	2.2	-6.3	·	·	·
CN(C)CCNc1oc(-c2ccccc2F)nc1C#N	57.2*	i	7.5	-208.9	2.9	30.4*	32.5*
N#Cc1c(C(F)(F)F)cc(-c2cccc(Cl)c2)[nH]c1=O	20.5*	i	-19.7	i	11.1	50.5*	48.1*
CCC1CN(C)C2Cc3c([nH]c4ccccc34)C(=O)CC1C2C(=O)OC (stereo not given)	13.5*	-241.8	12.7	-58.7	2.8	6.7	8.1*
Cc1ccccc1NC(=S)NCCc1c[nH]c2ccccc12	-0.5	-0.7	8.7	0.0	-4.0	·	·
C[C@H](NC(=O)c1cc2c(cn1)[nH]c1ccccc12)C(=O)O	17.6*	-165.1	-0.3	-59.9	-2.6	8.6	7.4*
O=C(c1ccccc1-c1ccccc1)N1CCCC1	0.0	-1.9	-1.4	-1.4	-12.6	·	·
Cc1ccc(S(=O)(=O)N(C)C)cc1NC(=O)COc1ccccc1C(=O)Nc1ccccc1	0.1	3.7	-33.5	5.8	-6.6	·	·
CCc1nnn2c1Cn1c3ccccc3c(=O)n1[C@@H](C(C)C)C2	0.1	-110.2	1.5	-27.6	·	·	·
NC(=O)COC(=O)c1cc(Cl)cc(Cl)c1N	-7.9	i	13.1	i	15.7	·	·
Cc1ccc(S(=O)(=O)N2CCC(C(=O)NCc3cccs3)CC2)cc1	0.5	-1.6	-7.9	1.0	·	·	·
COCCCn1c(=NC(=O)c2ccncc2)c(C#N)cc2c(=O)n3cccc(C)c3nc21	14.7*	i	4.9	i	-10.4	30.3*	46.7*
